# Test results as given in publication PMC7862700, “An all-to-all approach to the identification of sequence-specific readers for epigenetic DNA modifications on cytosine”.
# Legend:
# Experiment in all cases: DAPPL (digital affinity profiling via proximity ligation, sequencing); 10 mM Tris-HCl pH 7.5, 50 mM NaCl, 1 mM DTT, 4% glycerol, room temperature, 30 min; GST-TFs on glutathione beads, 16-mer random dsDNA library, 0.1% formaldehyde crosslink after washing; high values mean tight binding
# [1] = target: T1, FLI1 (Homo sapiens, UniProt Q01543 1-452); settings: protein: recombinant; tags: N-terminal GST; dsDNA, one strand shown
# T1 sequence: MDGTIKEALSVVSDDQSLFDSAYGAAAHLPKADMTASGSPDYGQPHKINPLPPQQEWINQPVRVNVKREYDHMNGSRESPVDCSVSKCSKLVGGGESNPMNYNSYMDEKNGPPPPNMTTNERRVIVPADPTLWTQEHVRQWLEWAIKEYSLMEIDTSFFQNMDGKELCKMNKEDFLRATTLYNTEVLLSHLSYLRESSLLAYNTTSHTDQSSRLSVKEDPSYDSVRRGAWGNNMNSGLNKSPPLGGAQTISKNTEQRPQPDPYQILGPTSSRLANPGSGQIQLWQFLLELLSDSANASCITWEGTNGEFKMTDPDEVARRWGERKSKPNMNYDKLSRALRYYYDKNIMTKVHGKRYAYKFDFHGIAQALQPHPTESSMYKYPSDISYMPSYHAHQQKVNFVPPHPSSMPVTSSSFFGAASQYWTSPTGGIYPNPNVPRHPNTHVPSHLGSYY
# Procedure, shortened: (§1)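 Beads coated with glutathione captured GST-fused human transcription factors that had been expressed in yeast, and the factors were then given DNA barcodes and pooled with a tag-only sample. The pools were incubated with 200 nmole of a random double-stranded 16-mer DNA library in Tris/NaCl/DTT/glycerol buffer for 30 min at room temperature, washed, crosslinked with 0.1% formaldehyde and proximity-ligated with BsaI/T4 ligase at 37 °C for 1 h. PCR amplification and Illumina NextSeq500 sequencing came last. Binding signal is each hexamer's read frequency for a factor divided by its frequency for the tag-only sample.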
# [2] = target: T2, ELK1 (Homo sapiens, UniProt P19419 1-428); settings: protein: recombinant; tags: N-terminal GST; dsDNA, one strand shown
# T2 sequence: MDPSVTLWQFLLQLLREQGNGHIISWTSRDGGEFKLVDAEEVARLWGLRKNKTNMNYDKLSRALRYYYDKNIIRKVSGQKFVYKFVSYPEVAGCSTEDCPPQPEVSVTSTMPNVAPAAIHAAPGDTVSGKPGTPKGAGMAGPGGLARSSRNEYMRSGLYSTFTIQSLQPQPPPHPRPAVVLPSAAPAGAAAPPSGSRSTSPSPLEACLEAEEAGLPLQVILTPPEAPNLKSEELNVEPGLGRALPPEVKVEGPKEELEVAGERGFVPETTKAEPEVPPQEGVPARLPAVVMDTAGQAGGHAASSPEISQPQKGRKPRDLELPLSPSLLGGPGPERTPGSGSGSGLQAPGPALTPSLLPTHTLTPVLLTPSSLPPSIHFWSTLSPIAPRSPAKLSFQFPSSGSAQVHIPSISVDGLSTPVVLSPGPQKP
# Procedure, shortened: as §1
# [3] = target: T3, GABPA (Homo sapiens, UniProt Q06546 1-454); settings: protein: recombinant; tags: N-terminal GST; dsDNA, one strand shown
# T3 sequence: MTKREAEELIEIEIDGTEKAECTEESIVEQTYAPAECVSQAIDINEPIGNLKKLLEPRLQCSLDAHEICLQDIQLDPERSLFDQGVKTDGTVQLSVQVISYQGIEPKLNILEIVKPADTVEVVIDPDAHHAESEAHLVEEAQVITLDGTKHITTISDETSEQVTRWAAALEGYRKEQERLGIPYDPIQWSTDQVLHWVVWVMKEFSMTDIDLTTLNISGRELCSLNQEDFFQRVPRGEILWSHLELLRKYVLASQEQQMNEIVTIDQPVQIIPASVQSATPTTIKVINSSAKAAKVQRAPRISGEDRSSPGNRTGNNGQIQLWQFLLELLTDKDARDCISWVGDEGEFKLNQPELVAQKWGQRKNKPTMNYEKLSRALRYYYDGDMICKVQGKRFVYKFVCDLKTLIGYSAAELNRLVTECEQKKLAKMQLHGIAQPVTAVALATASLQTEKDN
# Procedure, shortened: as §1
# [4] = target: T4, ERG (Homo sapiens, UniProt P11308 1-479); settings: protein: recombinant; tags: N-terminal GST; dsDNA, one strand shown
# T4 sequence: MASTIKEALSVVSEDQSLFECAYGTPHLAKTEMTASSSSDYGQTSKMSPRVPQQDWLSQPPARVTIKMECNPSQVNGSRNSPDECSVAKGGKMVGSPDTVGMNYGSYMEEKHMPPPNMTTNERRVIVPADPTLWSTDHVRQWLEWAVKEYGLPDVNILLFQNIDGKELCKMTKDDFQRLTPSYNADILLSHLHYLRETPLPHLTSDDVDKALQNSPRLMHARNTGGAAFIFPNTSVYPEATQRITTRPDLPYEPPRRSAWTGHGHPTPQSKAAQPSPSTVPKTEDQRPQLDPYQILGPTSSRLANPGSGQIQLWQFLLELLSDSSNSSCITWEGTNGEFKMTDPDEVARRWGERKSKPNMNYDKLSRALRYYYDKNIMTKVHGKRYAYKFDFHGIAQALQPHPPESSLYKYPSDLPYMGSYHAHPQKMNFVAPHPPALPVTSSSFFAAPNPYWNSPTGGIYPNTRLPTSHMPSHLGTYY
# Procedure, shortened: as §1
# [5] = target: ELF1 (Homo sapiens, UniProt P32519 1-619); settings: protein: recombinant; tags: N-terminal GST; dsDNA, one strand shown
# Chain of ELF1 (P32519 whole entry): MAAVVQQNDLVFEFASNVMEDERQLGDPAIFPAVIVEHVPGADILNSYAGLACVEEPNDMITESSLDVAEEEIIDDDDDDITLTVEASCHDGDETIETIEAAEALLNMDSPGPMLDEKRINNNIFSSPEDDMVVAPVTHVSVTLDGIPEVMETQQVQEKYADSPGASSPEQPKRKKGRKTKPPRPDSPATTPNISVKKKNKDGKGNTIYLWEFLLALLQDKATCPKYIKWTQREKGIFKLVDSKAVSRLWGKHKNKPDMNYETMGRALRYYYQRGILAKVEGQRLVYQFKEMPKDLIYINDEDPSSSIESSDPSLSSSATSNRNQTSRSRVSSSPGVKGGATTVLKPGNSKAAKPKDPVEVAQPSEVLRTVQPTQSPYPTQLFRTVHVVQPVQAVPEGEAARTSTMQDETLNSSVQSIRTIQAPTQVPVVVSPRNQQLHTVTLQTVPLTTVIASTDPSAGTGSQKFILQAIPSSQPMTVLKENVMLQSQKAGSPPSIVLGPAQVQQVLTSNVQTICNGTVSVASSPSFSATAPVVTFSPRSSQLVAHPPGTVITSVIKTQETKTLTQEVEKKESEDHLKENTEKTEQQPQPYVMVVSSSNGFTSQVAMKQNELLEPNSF
# Procedure, shortened: as §1
# [6] = target: T5, EHF (Homo sapiens, UniProt Q9NZC4 1-300); settings: protein: recombinant; tags: N-terminal GST; dsDNA, one strand shown
# T5 sequence: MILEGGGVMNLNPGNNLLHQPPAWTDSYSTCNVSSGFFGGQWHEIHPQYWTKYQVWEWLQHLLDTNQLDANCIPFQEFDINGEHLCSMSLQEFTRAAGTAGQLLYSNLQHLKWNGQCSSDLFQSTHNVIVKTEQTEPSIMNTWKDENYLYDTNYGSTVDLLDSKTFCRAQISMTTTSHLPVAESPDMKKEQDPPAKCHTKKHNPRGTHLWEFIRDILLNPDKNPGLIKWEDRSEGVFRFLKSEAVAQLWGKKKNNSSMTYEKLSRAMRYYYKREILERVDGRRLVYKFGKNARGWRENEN
# Procedure, shortened: as §1
# [7] = target: SPI1 (Homo sapiens, UniProt P17947 1-270); settings: protein: recombinant; tags: N-terminal GST; dsDNA, one strand shown
# Procedure, shortened: as §1
# [8] = target: SPIB (Homo sapiens, UniProt Q01892 1-262); settings: protein: recombinant; tags: N-terminal GST; dsDNA, one strand shown
# Chain of SPIB (Q01892 whole entry): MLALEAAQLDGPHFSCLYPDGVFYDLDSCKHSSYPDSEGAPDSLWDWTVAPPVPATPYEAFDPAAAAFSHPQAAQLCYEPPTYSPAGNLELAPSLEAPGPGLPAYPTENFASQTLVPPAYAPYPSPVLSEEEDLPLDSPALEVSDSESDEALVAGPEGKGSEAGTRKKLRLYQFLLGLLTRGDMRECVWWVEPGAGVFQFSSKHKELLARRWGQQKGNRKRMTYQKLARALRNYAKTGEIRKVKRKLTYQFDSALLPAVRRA
# Procedure, shortened: as §1
# [9] = target: T6, ELK3 (Homo sapiens, UniProt P41970 1-407); settings: protein: recombinant; tags: N-terminal GST; dsDNA, one strand shown
# T6 sequence: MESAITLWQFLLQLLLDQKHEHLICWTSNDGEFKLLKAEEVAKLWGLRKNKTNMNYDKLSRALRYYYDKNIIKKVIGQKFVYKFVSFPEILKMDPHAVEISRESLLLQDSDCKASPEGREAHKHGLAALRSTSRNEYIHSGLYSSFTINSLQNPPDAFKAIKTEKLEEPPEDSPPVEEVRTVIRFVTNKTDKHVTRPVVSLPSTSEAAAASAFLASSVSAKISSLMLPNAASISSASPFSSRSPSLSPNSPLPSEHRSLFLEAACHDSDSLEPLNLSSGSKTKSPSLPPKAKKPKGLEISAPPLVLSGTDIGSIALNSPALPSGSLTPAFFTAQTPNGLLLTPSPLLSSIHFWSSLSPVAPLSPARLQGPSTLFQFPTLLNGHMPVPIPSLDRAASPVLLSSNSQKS
# Procedure, shortened: as §1
# [10] = target: T7, FEV (Homo sapiens, UniProt Q99581 1-238); settings: protein: recombinant; tags: N-terminal GST; dsDNA, one strand shown
# T7 sequence: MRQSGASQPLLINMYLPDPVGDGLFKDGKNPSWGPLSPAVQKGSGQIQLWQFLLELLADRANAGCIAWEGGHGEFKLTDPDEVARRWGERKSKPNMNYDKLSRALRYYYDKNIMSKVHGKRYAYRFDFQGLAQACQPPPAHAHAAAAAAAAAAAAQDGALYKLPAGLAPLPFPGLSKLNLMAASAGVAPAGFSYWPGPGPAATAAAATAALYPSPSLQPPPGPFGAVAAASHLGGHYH
# Procedure, shortened: as §1
# [11] = target: ETV5 (Homo sapiens, UniProt P41161 1-510); settings: protein: recombinant; tags: N-terminal GST; dsDNA, one strand shown
# Chain of ETV5 (P41161 whole entry): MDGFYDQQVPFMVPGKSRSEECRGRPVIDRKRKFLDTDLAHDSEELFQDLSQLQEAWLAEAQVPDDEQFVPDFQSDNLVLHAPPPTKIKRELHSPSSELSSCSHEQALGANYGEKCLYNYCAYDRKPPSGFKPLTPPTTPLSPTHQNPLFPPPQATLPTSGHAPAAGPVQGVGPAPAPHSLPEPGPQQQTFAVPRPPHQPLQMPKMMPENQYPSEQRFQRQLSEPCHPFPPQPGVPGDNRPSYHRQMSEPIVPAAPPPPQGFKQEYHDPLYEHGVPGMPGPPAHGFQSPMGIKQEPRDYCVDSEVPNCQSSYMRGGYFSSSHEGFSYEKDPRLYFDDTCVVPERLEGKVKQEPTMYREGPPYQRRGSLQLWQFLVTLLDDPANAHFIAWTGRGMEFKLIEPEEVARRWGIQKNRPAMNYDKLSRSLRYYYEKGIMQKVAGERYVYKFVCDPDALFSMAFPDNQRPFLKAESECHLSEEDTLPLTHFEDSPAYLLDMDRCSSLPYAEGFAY
# Procedure, shortened: as §1
# [12] = target: HSF1 (Homo sapiens, UniProt Q00613 1-529); settings: protein: recombinant; tags: N-terminal GST; chain copies: 3; dsDNA, one strand shown
# Chain of HSF1 (Q00613 whole entry): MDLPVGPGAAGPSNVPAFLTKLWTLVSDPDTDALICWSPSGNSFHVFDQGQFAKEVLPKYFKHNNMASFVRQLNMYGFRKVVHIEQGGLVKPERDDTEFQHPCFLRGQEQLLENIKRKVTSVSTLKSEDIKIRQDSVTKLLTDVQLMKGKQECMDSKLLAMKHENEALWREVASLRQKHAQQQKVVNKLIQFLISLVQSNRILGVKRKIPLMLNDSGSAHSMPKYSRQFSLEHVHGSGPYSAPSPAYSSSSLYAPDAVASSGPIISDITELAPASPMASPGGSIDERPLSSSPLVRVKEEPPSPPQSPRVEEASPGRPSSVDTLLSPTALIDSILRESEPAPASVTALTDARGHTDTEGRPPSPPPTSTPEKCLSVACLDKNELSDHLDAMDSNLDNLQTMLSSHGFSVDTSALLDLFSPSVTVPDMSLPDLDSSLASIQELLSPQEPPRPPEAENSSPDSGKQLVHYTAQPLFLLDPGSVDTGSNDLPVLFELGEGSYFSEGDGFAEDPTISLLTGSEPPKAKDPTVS
# Procedure, shortened: as §1
# [13] = target: T8, SPIC (Homo sapiens, UniProt Q8N5J4 1-248); settings: protein: recombinant; tags: N-terminal GST; dsDNA, one strand shown
# T8 sequence: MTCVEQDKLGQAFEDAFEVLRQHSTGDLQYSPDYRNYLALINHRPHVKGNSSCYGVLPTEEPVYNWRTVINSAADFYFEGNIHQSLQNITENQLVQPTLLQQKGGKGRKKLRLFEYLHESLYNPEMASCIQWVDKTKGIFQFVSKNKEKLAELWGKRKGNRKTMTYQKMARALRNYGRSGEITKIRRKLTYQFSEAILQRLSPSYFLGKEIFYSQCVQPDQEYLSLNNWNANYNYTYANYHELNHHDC
# Procedure, shortened: as §1
# [14] = target: ELF4 (Homo sapiens, UniProt Q99607 1-663); settings: protein: recombinant; tags: N-terminal GST; dsDNA, one strand shown
# Chain of ELF4 (Q99607 whole entry): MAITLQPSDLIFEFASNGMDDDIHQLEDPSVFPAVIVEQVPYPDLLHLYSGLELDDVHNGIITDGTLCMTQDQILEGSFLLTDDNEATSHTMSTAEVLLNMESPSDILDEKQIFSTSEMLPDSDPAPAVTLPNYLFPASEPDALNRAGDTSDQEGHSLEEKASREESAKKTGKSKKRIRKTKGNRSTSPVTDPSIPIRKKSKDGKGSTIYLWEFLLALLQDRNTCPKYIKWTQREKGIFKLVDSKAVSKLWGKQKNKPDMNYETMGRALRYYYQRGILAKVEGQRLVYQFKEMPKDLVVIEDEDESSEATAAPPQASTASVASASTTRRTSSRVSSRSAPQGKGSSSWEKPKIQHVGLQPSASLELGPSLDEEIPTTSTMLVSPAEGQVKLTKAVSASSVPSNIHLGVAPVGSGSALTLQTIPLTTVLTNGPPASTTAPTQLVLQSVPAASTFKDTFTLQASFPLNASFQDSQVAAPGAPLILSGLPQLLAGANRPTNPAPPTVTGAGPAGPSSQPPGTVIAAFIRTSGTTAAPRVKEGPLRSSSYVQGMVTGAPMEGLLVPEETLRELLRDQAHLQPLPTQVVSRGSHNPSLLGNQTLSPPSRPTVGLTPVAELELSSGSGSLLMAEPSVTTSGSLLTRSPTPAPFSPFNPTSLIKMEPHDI
# Procedure, shortened: as §1
# [15] = target: T9, ELK4 (Homo sapiens, UniProt P28324-2 1-405); settings: protein: recombinant; tags: N-terminal GST; dsDNA, one strand shown
# T9 sequence: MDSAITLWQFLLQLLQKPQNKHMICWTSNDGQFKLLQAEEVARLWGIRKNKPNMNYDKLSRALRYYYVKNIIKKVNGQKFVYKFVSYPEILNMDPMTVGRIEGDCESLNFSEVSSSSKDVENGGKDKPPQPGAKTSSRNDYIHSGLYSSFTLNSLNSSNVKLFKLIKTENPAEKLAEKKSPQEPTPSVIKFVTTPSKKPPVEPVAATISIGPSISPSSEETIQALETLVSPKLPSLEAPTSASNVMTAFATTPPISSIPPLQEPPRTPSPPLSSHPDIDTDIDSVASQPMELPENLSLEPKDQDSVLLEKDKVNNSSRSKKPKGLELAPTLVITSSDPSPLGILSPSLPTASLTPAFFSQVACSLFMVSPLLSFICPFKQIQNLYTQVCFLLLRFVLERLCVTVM
# Procedure, shortened: as §1
# [16] = target: T10, ETV2 (Homo sapiens, UniProt O00321 1-342); settings: protein: recombinant; tags: N-terminal GST; dsDNA, one strand shown
# T10 sequence: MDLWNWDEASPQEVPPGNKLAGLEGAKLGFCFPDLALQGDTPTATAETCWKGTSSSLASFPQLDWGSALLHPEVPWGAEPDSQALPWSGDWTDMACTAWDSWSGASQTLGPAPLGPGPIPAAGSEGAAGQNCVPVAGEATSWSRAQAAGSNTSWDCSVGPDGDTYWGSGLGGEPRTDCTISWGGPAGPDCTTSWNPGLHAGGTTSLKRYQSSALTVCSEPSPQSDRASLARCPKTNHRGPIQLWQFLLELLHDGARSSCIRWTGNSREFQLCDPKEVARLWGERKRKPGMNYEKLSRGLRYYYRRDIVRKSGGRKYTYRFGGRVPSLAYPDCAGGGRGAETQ
# Procedure, shortened: as §1
# [17] = target: T11, ELF3 (Homo sapiens, UniProt P78545 1-371); settings: protein: recombinant; tags: N-terminal GST; dsDNA, one strand shown
# T11 sequence: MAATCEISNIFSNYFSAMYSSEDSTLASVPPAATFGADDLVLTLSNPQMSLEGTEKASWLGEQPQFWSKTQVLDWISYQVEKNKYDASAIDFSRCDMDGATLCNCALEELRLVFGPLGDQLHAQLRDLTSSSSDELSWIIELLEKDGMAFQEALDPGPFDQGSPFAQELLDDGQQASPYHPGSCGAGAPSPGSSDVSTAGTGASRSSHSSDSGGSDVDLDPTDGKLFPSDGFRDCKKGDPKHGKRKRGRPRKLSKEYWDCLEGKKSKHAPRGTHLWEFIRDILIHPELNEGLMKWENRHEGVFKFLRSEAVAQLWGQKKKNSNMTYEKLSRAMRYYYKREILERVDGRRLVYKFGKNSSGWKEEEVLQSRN
# Procedure, shortened: as §1
# [18] = target: CRX (Homo sapiens, UniProt O43186 1-299); settings: protein: recombinant; tags: N-terminal GST; dsDNA, one strand shown
# Chain of CRX (O43186 whole entry): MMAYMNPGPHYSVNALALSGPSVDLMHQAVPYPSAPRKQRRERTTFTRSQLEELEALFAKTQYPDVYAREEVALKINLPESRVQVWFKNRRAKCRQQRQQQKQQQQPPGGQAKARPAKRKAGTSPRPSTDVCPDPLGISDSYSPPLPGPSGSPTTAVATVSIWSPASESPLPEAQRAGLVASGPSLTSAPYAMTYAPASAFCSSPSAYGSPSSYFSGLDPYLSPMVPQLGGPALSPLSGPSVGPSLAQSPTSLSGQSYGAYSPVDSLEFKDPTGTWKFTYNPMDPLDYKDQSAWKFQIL
# Procedure, shortened: as §1
# [19] = target: ETV1 (Homo sapiens, UniProt P50549 1-477); settings: protein: recombinant; tags: N-terminal GST; dsDNA, one strand shown
# Chain of ETV1 (P50549 whole entry): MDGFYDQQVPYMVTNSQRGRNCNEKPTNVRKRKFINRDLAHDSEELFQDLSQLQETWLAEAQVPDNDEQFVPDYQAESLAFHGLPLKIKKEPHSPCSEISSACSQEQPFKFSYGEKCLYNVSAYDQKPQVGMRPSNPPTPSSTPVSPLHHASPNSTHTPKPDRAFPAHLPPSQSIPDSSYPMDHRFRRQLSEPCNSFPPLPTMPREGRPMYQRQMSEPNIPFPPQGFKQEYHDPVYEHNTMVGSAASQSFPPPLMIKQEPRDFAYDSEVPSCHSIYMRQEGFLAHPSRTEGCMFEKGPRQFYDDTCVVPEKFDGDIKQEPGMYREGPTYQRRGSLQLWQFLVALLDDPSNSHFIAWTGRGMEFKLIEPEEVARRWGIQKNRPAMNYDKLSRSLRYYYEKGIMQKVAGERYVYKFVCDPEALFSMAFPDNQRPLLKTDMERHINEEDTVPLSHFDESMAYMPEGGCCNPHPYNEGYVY
# Procedure, shortened: as §1
sequence,measurement,setting,value
TTAAGC,binding signal,[1],"1.18 fold enrichment (6-mer frequency, TF over GST control)"
same,binding signal,[2],"1.18 fold enrichment (6-mer frequency, TF over GST control)"
same,binding signal,[3],"1.24 fold enrichment (6-mer frequency, TF over GST control)"
same,binding signal,[4],"1.15 fold enrichment (6-mer frequency, TF over GST control)"
same,binding signal,[5],"1.18 fold enrichment (6-mer frequency, TF over GST control)"
same,binding signal,[6],"1.13 fold enrichment (6-mer frequency, TF over GST control)"
same,binding signal,[7],"1.1 fold enrichment (6-mer frequency, TF over GST control)"
same,binding signal,[8],"1.08 fold enrichment (6-mer frequency, TF over GST control)"
same,binding signal,[9],"1.18 fold enrichment (6-mer frequency, TF over GST control)"
same,binding signal,[10],"1.18 fold enrichment (6-mer frequency, TF over GST control)"
same,binding signal,[11],"1.12 fold enrichment (6-mer frequency, TF over GST control)"
same,binding signal,[12],"2.25 fold enrichment (6-mer frequency, TF over GST control)"
same,binding signal,[13],"1.19 fold enrichment (6-mer frequency, TF over GST control)"
same,binding signal,[14],"1.22 fold enrichment (6-mer frequency, TF over GST control)"
same,binding signal,[15],"1.15 fold enrichment (6-mer frequency, TF over GST control)"
same,binding signal,[16],"1.03 fold enrichment (6-mer frequency, TF over GST control)"
same,binding signal,[17],"1.1 fold enrichment (6-mer frequency, TF over GST control)"
same,binding signal,[18],"3.77 fold enrichment (6-mer frequency, TF over GST control)"
same,binding signal,[19],"1.11 fold enrichment (6-mer frequency, TF over GST control)"
